According to PubChem BioAssay AID485336 (The Scripps Research Institute Molecular Screening Center, 2010):
Measured potencies and affinities stand elsewhere. Active and inactive are the calls of the source.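 Rule for the calls: active = average inhibition at 10 µM of 40% or more; inactive = average inhibition at 10 µM below 40%.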

molecular target: Krueppel-like factor 5 (Homo sapiens) (UniProt Q13887); assay: KLF5 protein lowering by immunoblot – western blot, chemiluminescence, DLD-1 cells, titration, orthogonal assay for KLF5 inhibitor project, late-stage follow-up (AID 485336); conditions: DLD-1 KLF5 protein level, 24 h; series mostly up to 20 µM
Sequence (Q13887 whole entry, looked up): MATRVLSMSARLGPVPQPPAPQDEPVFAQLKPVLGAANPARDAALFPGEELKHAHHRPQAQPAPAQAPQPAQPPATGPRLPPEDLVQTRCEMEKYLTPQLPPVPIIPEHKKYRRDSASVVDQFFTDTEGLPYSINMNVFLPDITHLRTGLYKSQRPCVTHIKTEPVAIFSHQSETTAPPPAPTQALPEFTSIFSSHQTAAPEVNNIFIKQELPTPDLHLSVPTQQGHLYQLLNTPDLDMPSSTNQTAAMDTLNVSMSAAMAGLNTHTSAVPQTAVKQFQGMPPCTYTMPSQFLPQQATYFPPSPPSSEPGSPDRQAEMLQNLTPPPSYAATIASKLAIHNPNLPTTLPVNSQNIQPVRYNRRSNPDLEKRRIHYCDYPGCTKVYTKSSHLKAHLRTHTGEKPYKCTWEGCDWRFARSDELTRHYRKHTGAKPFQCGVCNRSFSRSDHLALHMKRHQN

outcome, inactive:
COC(=O)c1ccc2nc(Nc3nc4ccc(F)cc4s3)sc2c1
CCCc1ccc(-c2ccc(/C=C/C(=O)O)cc2)nc1
CCOC(=O)c1sc(NC(=O)c2cc3c(s2)CCC(C)C3)nc1C (stereo not given)
Cc1ccc2nc(NC(=O)CCCc3nc4ccccc4s3)sc2c1
CCOC(=O)c1sc(NC(=O)c2ccc3ncsc3c2)nc1C
